Measured values published in PubChem BioAssay (Tox21).
Values joined by “and” are separate entries in the source; they are usually repeats but may differ in a detail not shown here. Equal entries are not always repeated. Records with an inconclusive call do not appear. Where a call stands in place of a potency, no number is given. Active and inactive are the calls of the source. Calls follow the shape of the dose curve; as a rule, active = well fitted curve in the direction sought with a large enough effect in the repeat runs; inconclusive = weak or mixed curves; inactive = no such curve, though single readings can be large; an effect the other way counts as inactive or inconclusive.

Target: Voltage-gated inwardly rectifying potassium channel KCNH2 (Homo sapiens) (UniProt Q12809)
Sequence (Q12809 whole entry, looked up): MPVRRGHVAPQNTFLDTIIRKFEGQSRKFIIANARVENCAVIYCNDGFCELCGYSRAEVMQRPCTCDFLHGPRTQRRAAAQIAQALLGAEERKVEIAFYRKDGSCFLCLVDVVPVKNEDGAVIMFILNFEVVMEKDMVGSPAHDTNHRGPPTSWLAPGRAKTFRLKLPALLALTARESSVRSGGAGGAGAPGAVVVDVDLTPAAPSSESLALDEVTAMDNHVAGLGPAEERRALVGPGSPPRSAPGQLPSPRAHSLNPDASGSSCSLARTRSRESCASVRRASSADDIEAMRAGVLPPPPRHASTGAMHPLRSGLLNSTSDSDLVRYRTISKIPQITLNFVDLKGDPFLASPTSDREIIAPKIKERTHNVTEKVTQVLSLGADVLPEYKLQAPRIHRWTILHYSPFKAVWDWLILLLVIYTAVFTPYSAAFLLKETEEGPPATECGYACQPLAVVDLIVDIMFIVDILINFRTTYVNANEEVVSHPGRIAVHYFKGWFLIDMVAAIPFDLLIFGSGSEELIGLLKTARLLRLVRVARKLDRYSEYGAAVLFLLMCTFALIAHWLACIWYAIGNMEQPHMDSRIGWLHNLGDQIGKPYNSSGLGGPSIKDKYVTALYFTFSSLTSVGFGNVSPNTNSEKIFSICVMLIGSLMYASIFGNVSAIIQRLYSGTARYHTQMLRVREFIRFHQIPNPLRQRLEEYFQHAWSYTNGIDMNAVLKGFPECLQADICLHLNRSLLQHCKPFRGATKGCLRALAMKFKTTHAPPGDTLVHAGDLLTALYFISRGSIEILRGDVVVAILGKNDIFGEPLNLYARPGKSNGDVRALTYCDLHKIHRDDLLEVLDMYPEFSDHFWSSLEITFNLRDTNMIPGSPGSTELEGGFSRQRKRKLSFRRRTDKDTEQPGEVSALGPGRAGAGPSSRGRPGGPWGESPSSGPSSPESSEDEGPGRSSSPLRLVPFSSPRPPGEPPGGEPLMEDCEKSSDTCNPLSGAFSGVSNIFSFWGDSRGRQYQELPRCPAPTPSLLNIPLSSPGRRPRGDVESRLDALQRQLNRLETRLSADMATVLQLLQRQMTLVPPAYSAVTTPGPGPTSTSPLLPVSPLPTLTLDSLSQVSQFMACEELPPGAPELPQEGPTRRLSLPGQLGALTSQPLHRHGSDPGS
Assay: Human Ether-a-go-go-Related Gene (hERG) channel small molecule antagonists: fluorescence cell-based qHTS assay (AID 1671200)
Details: hERG-U2OS cells, FluxOR thallium flux fluorescence; series mostly up to 76.8 µM
Procedure, shortened: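 hERG-U2OS cells plated overnight at 37 C, loaded with FluxOR II dye 1 h at RT in dark; after 10 min, thallium stimulus added. Fluorescence (480/540 nm) read kinetically for 2 min at 1 s intervals.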
Also: nearly all actives have a fitted effect of over 50% in size.
Potency is read from the fitted curve at half-maximal effect.

SMILES | Potency
CC(=O)Oc1c(C)c(C)c2c(c1C)CC[C@@](C)(CCC[C@H](C)CCC[C@H](C)CCCC(C)C)O2 | inactive
CCCCCCC(C)O (configuration not stated) | inactive
Oc1c(Cl)ccc(Cl)c1Cl | inactive
NCCOCCO | inactive
O=[Se](O)O | inactive
Brc1nc2ccccc2s1 | inactive
Cc1ccc(C(C)(C)C)c(O)c1 | inactive
CC(=O)[C@@]1(O)CC[C@H]2[C@@H]3C[C@H](C)C4=CC(=O)C=C[C@]4(C)[C@@]3(F)[C@@H](O)C[C@@]21C | inactive
CC(=O)O[C@]1(C(C)=O)CC[C@H]2[C@@H]3C=C(Cl)C4=CC(=O)CC[C@]4(C)[C@H]3CC[C@@]21C | inactive
C/C=C/C(=O)N(CC)c1ccccc1C | inactive
CC[C@]12CCCN3CCc4c(n(c5ccccc45)[C@@](O)(C(=O)OC)C1)[C@@H]32 | 692 nM (active) and 1.69 µM (active)
CC1(C)OC(=O)NC1=O | inactive
CC(=O)Oc1ccc(C(c2ccc(OC(C)=O)cc2)c2ccccn2)cc1 | inactive
O=C(O)c1cc(=O)[nH]c(=O)[nH]1 | inactive
CC1(C)NC(=O)N(c2ccc([N+](=O)[O-])c(C(F)(F)F)c2)C1=O | inactive
CCCCCC=O | inactive
OC[C@H]1O[C@@H]2O[C@H]3[C@H](O)[C@@H](O)[C@@H](O[C@H]4[C@H](O)[C@@H](O)[C@@H](O[C@H]5[C@H](O)[C@@H](O)[C@@H](O[C@H]6[C@H](O)[C@@H](O)[C@@H](O[C@H]7[C@H](O)[C@@H](O)[C@@H](O[C@H]1[C@H](O)[C@H]2O)O[C@@H]7CO)O[C@@H]6CO)O[C@@H]5CO)O[C@@H]4CO)O[C@@H]3CO | inactive
CC1=CC(C)(C)Nc2ccccc21 | inactive
C=CCNCC=C | inactive

SMILES | Potency
CCCCCCCC/C=C\CCCCCCCC(=O)O | inactive
IC(I)I | inactive
CCCCCCCCCCC(CO)CCCCCCCC (configuration not stated) | inactive
Cc1ccc(N)c([N+](=O)[O-])c1 | inactive
Nc1ccc2c(O)cc(S(=O)(=O)O)cc2c1 | inactive
C=CCCCCCCCCCC | inactive
COc1ccc2nc(N)sc2c1 | inactive
CCO[Si](CCCNC(N)=O)(OCC)OCC | inactive
FC(F)(F)C(Cl)Br (configuration not stated) | inactive
C=CC(=O)OCCCC | inactive
Cc1ccc([N+](=O)[O-])c(C)c1 | inactive
CCC(=O)O[C@H]1[C@H](O[C@@H]2[C@@H](C)[C@H](O[C@H]3C[C@@](C)(OC)[C@@H](O)[C@H](C)O3)[C@@H](C)C(=O)O[C@H](CC)[C@@](C)(O)[C@H](O)[C@@H](C)C(=O)[C@H](C)C[C@@]2(C)O)O[C@H](C)C[C@@H]1N(C)C | inactive
CC(=O)Nc1ccc2c(c1)Cc1cc(NC(C)=O)ccc1-2 | inactive
COc1cc([C@H]2Oc3cc([C@H]4Oc5cc(O)cc(O)c5C(=O)[C@@H]4O)ccc3O[C@@H]2CO)ccc1O | inactive
Cc1ccc(S(=O)(=O)NCl)cc1 | inactive
CN(C)C | inactive
OC[C@@H](O)[C@@H](O[C@@H]1O[C@H](CO)[C@H](O)[C@H](O)[C@H]1O)[C@H](O)[C@@H](O)CO | inactive
c1ccc2c(c1)ccc1cc3c(ccc4ccccc43)cc12 | inactive

Target: Cytochrome P450 3A4 (Homo sapiens) (UniProt P08684)
Sequence (P08684 whole entry, looked up): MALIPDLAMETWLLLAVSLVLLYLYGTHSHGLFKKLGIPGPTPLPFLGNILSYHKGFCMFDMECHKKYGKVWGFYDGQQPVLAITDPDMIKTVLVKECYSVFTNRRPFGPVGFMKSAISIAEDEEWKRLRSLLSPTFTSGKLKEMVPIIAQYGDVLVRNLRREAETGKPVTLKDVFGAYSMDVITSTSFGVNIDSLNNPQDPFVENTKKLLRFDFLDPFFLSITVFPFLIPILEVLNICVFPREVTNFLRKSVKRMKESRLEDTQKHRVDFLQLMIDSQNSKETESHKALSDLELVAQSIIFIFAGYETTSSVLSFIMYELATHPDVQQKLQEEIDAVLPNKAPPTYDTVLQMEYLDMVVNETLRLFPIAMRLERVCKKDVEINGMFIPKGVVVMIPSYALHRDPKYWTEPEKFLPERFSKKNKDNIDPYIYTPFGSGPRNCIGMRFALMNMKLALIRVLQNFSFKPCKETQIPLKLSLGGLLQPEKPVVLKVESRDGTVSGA
Assay: Cytochrome P450 Family 3 Subfamily A Member 4 (CYP3A4) small molecule antagonists: luciferase reporter qHTS assay (AID 1671201)
Details: P450-Glo CYP3A4 enzyme, luciferin luminescence, 1 h; series mostly up to 115 µM
Procedure, shortened: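 P450-Glo CYP3A4 luminescent assay: compounds preincubated 10 min at room temperature with enzyme and proluciferin substrate, NADPH regeneration added, 1 h room-temperature reaction, stopped with luciferin detection reagent; luminescence read after 20 min. Ketoconazole positive control.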

SMILES | Potency
CC(=O)Oc1c(C)c(C)c2c(c1C)CC[C@@](C)(CCC[C@H](C)CCC[C@H](C)CCCC(C)C)O2 | inactive
CCCCCCC(C)O (configuration not stated) | inactive
Oc1c(Cl)ccc(Cl)c1Cl | inactive
NCCOCCO | inactive
O=[Se](O)O | inactive
Brc1nc2ccccc2s1 | inactive
Cc1ccc(C(C)(C)C)c(O)c1 | inactive
CC(=O)O[C@]1(C(C)=O)CC[C@H]2[C@@H]3C=C(Cl)C4=CC(=O)CC[C@]4(C)[C@H]3CC[C@@]21C | inactive
C/C=C/C(=O)N(CC)c1ccccc1C | inactive
CC(=O)Oc1ccc(C(c2ccc(OC(C)=O)cc2)c2ccccn2)cc1 | inactive
O=C(O)c1cc(=O)[nH]c(=O)[nH]1 | inactive
CCCCCC=O | inactive
OC[C@H]1O[C@@H]2O[C@H]3[C@H](O)[C@@H](O)[C@@H](O[C@H]4[C@H](O)[C@@H](O)[C@@H](O[C@H]5[C@H](O)[C@@H](O)[C@@H](O[C@H]6[C@H](O)[C@@H](O)[C@@H](O[C@H]7[C@H](O)[C@@H](O)[C@@H](O[C@H]1[C@H](O)[C@H]2O)O[C@@H]7CO)O[C@@H]6CO)O[C@@H]5CO)O[C@@H]4CO)O[C@@H]3CO | inactive
CC1=CC(C)(C)Nc2ccccc21 | 2.75 µM (active)
C=CCNCC=C | inactive
CCCCCCCC/C=C\CCCCCCCC(=O)O | inactive
CCCCCCCCCCC(CO)CCCCCCCC (configuration not stated) | inactive
Cc1ccc(N)c([N+](=O)[O-])c1 | inactive
Nc1ccc2c(O)cc(S(=O)(=O)O)cc2c1 | inactive
C=CCCCCCCCCCC | inactive
CCO[Si](CCCNC(N)=O)(OCC)OCC | inactive
FC(F)(F)C(Cl)Br (configuration not stated) | inactive
C=CC(=O)OCCCC | inactive
Cc1ccc([N+](=O)[O-])c(C)c1 | inactive
CCC(=O)O[C@H]1[C@H](O[C@@H]2[C@@H](C)[C@H](O[C@H]3C[C@@](C)(OC)[C@@H](O)[C@H](C)O3)[C@@H](C)C(=O)O[C@H](CC)[C@@](C)(O)[C@H](O)[C@@H](C)C(=O)[C@H](C)C[C@@]2(C)O)O[C@H](C)C[C@@H]1N(C)C | 265 nM (active) and 2.75 µM (active)
CC(=O)Nc1ccc2c(c1)Cc1cc(NC(C)=O)ccc1-2 | inactive
Cc1ccc(S(=O)(=O)NCl)cc1 | inactive
CN(C)C | inactive
OC[C@@H](O)[C@@H](O[C@@H]1O[C@H](CO)[C@H](O)[C@H](O)[C@H]1O)[C@H](O)[C@@H](O)CO | inactive
c1ccc2c(c1)ccc1cc3c(ccc4ccccc43)cc12 | inactive
